The target in assay [1] is Aryl hydrocarbon receptor (Homo sapiens) (UniProt P35869). Description: qHTS assay to identify small molecule that activate the aryl hydrocarbon receptor (AhR) signaling pathway (AID 743085). Further: nearly all actives have a fitted effect of over 15% in size. Further: potency means the concentration at half of the fitted maximal effect.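 On activation: HG2L7.5c1 human HepG2 liver cells with stably integrated DRE-driven firefly reporter; series mostly up to about 70 µM.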 Put shortly:
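HepG2 cells (HG2L7.5c1) stably carrying a firefly luciferase reporter driven by 20 dioxin responsive elements were exposed to compound for 24 h at 37C after a 5 h settling period; luminescence rise (ONE-Glo) indicated activation.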
Background: Quantitative high-throughput screening tests each substance at several concentrations.

The target in assay [2] is Peroxisome proliferator-activated receptor gamma (Homo sapiens) (UniProt P37231). Put plainly: qHTS assay to identify small molecule antagonists of the peroxisome proliferator-activated receptor gamma (PPARg) signaling pathway (AID 743191; calls by dose curve; further: nearly all actives have a fitted effect of over 30% in size; further: potency means the concentration at half of the fitted maximal effect). Summed up:
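Beta-lactamase reporter under UAS control in HEK293H PPARg-bla cells; compound treatment 17 h at 37C. Read-out: fluorescence intensity after 1 h room-temperature incubation with LiveBLAzer B/G FRET substrate.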

Assay [3] is described as follows: qHTS assay to identify small molecule antagonists of the peroxisome proliferator-activated receptor gamma (PPARg) signaling pathway - cell viability counter screen (AID 743194). Further: nearly all actives have a fitted effect of over 55% in size. Further: potency means the concentration at half of the fitted maximal effect. Put shortly: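 Viability was measured as CellTiter-Glo luminescence in GeneBLAzer PPARg UAS-bla HEK293H cells. These cells had been exposed 17 h at 37 C to compounds together with rosiglitazone at 50 nM final, with the beta-lactamase readout taken in the same wells.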

Assay [4] in a line: qHTS assay for small molecule agonists of the antioxidant response element (ARE) signaling pathway - cell viability counter screen (AID 743203; calls by dose curve; further: nearly all actives have a fitted effect of over 55% in size; further: potency means the concentration at half of the fitted maximal effect). Summed up: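 Following 16 hrs of compound treatment at 37C, HepG2 cells with an ARE-controlled beta-lactamase gene were lysed with CellTiter-Glo. Luminescence was read after 30 min at room temperature.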
Assay [5] is described as follows: qHTS assay for small molecule activators of the heat shock response signaling pathway - cell viability counter screen (AID 743209). Further: nearly all actives have a fitted effect of over 50% in size. Summed up: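 Readout: CellTiter-Glo luminescence, 30 min at room temperature. System: HSE-bla HeLa cells, 1500/well, plated overnight. Treatment: compounds in DMSO, 5 h at 37 C.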
Assay [6] is described as follows: qHTS assay to identify small molecule agonists of the peroxisome proliferator-activated receptor delta (PPARd) signaling pathway - cell viability counter screen (AID 743211). Further: nearly all actives have a fitted effect of over 55% in size. Further: potency means the concentration at half of the fitted maximal effect. Summed up:
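PPARd-bla HEK293H cells (UAS-beta-lactamase reporter) were treated with compounds for 17 h at 37 C. Viability was then read in the same wells by CellTiter-Glo luminescence after 30 min at room temperature.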

For assay [7], the target named is Peroxisome proliferator-activated receptor delta (Homo sapiens) (UniProt Q03181). Put plainly: qHTS assay to identify small molecule agonists of the peroxisome proliferator-activated receptor delta (PPARd) signaling pathway (AID 743212; calls by dose curve). Summed up: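 HEK293H PPARd-bla cells; 5 h preincubation 37 C/5% CO2; compound (DMSO) 37 C; LiveBLAzer B/G FRET substrate 2 h RT; fluorescence intensity.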
Peroxisome proliferator-activated receptor delta (Homo sapiens), sequence (Q03181 whole entry, looked up): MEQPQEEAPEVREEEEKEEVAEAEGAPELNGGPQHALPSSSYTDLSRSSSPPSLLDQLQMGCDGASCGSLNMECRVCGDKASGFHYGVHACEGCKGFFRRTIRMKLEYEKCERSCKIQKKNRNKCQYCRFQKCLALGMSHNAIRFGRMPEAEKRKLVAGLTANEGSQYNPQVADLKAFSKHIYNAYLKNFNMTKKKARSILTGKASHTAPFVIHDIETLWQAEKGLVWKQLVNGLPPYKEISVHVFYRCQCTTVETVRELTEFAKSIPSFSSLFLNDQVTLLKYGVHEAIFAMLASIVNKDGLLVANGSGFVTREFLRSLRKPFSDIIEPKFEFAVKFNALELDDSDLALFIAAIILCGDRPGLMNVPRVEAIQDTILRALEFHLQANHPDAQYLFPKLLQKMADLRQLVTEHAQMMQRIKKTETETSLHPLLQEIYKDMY

Assay [8] is described as follows: qHTS assay to identify small molecule agonists of the farnesoid-X-receptor (FXR) signaling pathway - cell viability counter screen (AID 743218). Further: nearly all actives have a fitted effect of over 45% in size. Further: potency means the concentration at half of the fitted maximal effect. Summed up: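 Parallel cytotoxicity test: compound-treated (16 h, 37 C) HEK 293T FXR-bla reporter cells were lysed with CellTiter-Glo and luminescence recorded.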
Assay [9] is described as follows: qHTS assay to identify small molecule antagonists of the farnesoid-X-receptor (FXR) signaling pathway - cell viability counter screen (AID 743221; active means well fitted cell-killing curve with a large enough effect in the repeat runs, not every such curve was filed as active; further: nearly all actives have a fitted effect of over 50% in size; further: potency means the concentration at half of the fitted maximal effect). Put shortly: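 FXR-UAS-bla HEK 293T cells were treated with test compounds plus chenodeoxycholic acid (50 uM final) for 16 h at 37 C. Cell viability in the same wells was then read as CellTiter-Glo luminescence after 30 min at room temperature.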

In assay [10] the target is Vitamin D3 receptor (Homo sapiens) (UniProt P11473). Put plainly: qHTS assay to identify small molecule agonists of the vitamin D receptor (VDR) signaling pathway (AID 743222; calls by dose curve). Summed up: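 In VDR-bla cells, compound-induced beta-lactamase expression is quantified by FRET substrate fluorescence. Treatment lasts 16 h at 37C; substrate develops 2 h at room temperature.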
Vitamin D3 receptor (Homo sapiens), sequence (P11473 whole entry, looked up): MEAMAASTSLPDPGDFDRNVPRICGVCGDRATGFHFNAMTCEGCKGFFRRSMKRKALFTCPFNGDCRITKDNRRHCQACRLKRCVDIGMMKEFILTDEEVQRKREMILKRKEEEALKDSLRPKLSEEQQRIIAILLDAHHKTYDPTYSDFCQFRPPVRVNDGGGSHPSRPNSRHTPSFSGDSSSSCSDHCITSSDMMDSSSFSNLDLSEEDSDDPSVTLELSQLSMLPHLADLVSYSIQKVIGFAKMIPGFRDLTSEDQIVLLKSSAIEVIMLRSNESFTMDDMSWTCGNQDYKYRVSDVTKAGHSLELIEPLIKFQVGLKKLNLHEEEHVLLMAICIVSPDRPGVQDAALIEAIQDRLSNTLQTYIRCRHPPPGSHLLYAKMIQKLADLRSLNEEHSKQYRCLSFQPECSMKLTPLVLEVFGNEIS

A short description of assay [11]: qHTS assay to identify small molecule agonists of the vitamin D receptor (VDR) signaling pathway - cell viability counter screen (AID 743224). Further: nearly all actives have a fitted effect of over 50% in size. Further: potency means the concentration at half of the fitted maximal effect. Put shortly:
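Plated VDR-bla cells (4 h, 37C) received compound, incubated 16 h, then LiveBLAzer substrate 2 h RT; CellTiter-Glo added afterwards, luminescence read at 30 min.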

Assay [12] is described as follows: qHTS assay to identify small molecule that activate the aryl hydrocarbon receptor (AhR) signaling pathway - cell viability counter screen (AID 743086).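 Further: HepG2 liver cells carrying the AhR DRE luciferase reporter; series mostly up to about 70 µM; nearly all actives have a fitted effect of over 45% in size.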 Put shortly:
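Cytotoxicity counter screen: CellTiter-Fluor signal (30 min, 37 C) in 4000 HepG2 cells/well carrying the DRE-luciferase reporter, following 24 h compound exposure at 37 C.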

Assay [13] addresses Peroxisome proliferator-activated receptor gamma (Homo sapiens) (UniProt P37231). Put plainly: qHTS assay to identify small molecule agonists of the peroxisome proliferator-activated receptor gamma (PPARg) signaling pathway (AID 743094; active means well fitted activation curve with a large enough effect in the signal ratio in the repeat runs, not every such curve was filed as active; the % refers to the signal ratio). Put shortly:
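Compounds dissolved in DMSO were added to PPARg UAS-bla HEK293H cells for 17 h at 37C, and reporter expression was quantified by fluorescence intensity after 1 h with LiveBLAzer B/G FRET substrate.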

Assay [14] in a line: qHTS assay for small molecule activators of the heat shock response signaling pathway (AID 743210; active means well fitted activation curve with a large enough effect in the signal ratio in the repeat runs, with a control signal flat, not every such curve was filed as active; the % refers to the signal ratio;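 further: HeLa cells with beta-lactamase reporter driven by heat shock elements; series mostly up to about 63 µM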). Summed up: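 HeLa HSE-bla cells, overnight plating; cpd in DMSO 5 h, 37 C; LiveBLAzer B/G FRET substrate 2.5 h RT; fluorescence intensity read.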
Assay [15] can be described thus: qHTS assay to identify small molecule antagonists of the peroxisome proliferator-activated receptor delta (PPARd) signaling pathway - cell viability counter screen (AID 743213). Further: nearly all actives have a fitted effect of over 50% in size. Further: potency means the concentration at half of the fitted maximal effect. Put shortly: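 Agonist-stimulated (L165041, 300 nM final) HEK293H PPARd UAS-bla cells are exposed to compounds for 17 h at 37 C, and ATP-based luminescence (CellTiter-Glo) from the same wells reports cytotoxicity.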

The target in assay [16] is Peroxisome proliferator-activated receptor delta (Homo sapiens) (UniProt Q03181). Description: qHTS assay to identify small molecule antagonists of the peroxisome proliferator-activated receptor delta (PPARd) signaling pathway (AID 743215; active means well fitted inhibition curve with a large enough effect in the signal ratio in the repeat runs, not every such curve was filed as active; the % refers to the signal ratio; further: potency means the concentration at half of the fitted maximal effect). Summed up: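 HEK293H UAS-bla, PPARd; agonist L165041 300 nM final with cpd in DMSO; 37 C 17 h; FRET substrate, RT 2 h; fluorescence intensity.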

Assay [17] addresses Bile acid receptor (Homo sapiens) (UniProt Q96RI1). Put plainly: qHTS assay to identify small molecule antagonists of the farnesoid-X-receptor (FXR) signaling pathway (AID 743217; active means well fitted inhibition curve with a large enough effect in the signal ratio in the repeat runs, not every such curve was filed as active; the % refers to the signal ratio; further: potency means the concentration at half of the fitted maximal effect). Put shortly: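 GeneBLAzer FXR-UAS-bla HEK 293T, CDCA-stimulated (50 uM final). Compound treatment 16 h, 37 °C. Detection: beta-lactamase cleavage of B/G FRET substrate, fluorescence.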
For assay [18] the target is unchanged. Description: qHTS assay to identify small molecule agonists of the farnesoid-X-receptor (FXR) signaling pathway (AID 743220; active means well fitted activation curve with a large enough effect in the signal ratio in the repeat runs, not every such curve was filed as active; the % refers to the signal ratio). Summed up:
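Beta-lactamase reporter under UAS control in GeneBLAzer FXR HEK 293T cells (5000/well) measured with LiveBLAzer FRET substrate after 2 h at room temperature. Compound exposure lasted 16 h at 37C.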

Assay [19] deals with Vitamin D3 receptor (Homo sapiens) (UniProt P11473). Put plainly: qHTS assay to identify small molecule antagonists of the vitamin D receptor (VDR) signaling pathway (AID 743223; active means well fitted inhibition curve with a large enough effect in the signal ratio in the repeat runs, not every such curve was filed as active; the % refers to the signal ratio; further: potency means the concentration at half of the fitted maximal effect). Put shortly:
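VDR-bla cells were plated, incubated 4 h at 37C, then given compound and 1alpha,25-dihydroxyvitamin D3 (3 nM final). After 16 h at 37C, LiveBLAzer B/G FRET substrate was added for 2 h at room temperature and fluorescence read.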

A short description of assay [20]: qHTS assay for small molecule agonists of the antioxidant response element (ARE) signaling pathway (AID 743202; active means well fitted activation curve with a large enough effect in the signal ratio in the repeat runs, not every such curve was filed as active; the % refers to the signal ratio; further: potency means the concentration at half of the fitted maximal effect). Summed up:
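Quantitative high-throughput format in HepG2 cells bearing an integrated ARE-beta-lactamase reporter. Compound exposure lasted 16 h at 37 C, and fluorescence was read 2 h after adding LiveBLAzer B/G substrate at room temperature.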

Inconclusive results are not listed. Active and inactive are the calls of the source. Unless noted, the call rests on the fitted dose curve; in most records, active means well fitted curve in the direction sought with a large enough effect in the repeat runs; inconclusive means weak or mixed curves; inactive means no such curve, though single readings can be large; an effect the other way counts as inactive or inconclusive.

Bile acid receptor (Homo sapiens), sequence (Q96RI1 whole entry, looked up): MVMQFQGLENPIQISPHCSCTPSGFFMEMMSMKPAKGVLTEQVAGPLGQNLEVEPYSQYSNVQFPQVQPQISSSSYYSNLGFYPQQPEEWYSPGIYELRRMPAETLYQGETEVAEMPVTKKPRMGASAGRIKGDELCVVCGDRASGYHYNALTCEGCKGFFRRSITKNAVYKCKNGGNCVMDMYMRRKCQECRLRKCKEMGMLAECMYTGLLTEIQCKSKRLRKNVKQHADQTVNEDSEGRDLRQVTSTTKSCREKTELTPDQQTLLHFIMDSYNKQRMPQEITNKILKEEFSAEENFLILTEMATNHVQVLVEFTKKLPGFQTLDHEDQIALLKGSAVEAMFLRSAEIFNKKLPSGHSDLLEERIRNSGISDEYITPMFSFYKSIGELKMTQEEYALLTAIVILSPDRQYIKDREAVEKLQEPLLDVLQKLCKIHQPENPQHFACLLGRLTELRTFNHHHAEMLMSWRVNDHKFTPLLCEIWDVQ
Aryl hydrocarbon receptor (Homo sapiens), sequence (P35869 whole entry, looked up): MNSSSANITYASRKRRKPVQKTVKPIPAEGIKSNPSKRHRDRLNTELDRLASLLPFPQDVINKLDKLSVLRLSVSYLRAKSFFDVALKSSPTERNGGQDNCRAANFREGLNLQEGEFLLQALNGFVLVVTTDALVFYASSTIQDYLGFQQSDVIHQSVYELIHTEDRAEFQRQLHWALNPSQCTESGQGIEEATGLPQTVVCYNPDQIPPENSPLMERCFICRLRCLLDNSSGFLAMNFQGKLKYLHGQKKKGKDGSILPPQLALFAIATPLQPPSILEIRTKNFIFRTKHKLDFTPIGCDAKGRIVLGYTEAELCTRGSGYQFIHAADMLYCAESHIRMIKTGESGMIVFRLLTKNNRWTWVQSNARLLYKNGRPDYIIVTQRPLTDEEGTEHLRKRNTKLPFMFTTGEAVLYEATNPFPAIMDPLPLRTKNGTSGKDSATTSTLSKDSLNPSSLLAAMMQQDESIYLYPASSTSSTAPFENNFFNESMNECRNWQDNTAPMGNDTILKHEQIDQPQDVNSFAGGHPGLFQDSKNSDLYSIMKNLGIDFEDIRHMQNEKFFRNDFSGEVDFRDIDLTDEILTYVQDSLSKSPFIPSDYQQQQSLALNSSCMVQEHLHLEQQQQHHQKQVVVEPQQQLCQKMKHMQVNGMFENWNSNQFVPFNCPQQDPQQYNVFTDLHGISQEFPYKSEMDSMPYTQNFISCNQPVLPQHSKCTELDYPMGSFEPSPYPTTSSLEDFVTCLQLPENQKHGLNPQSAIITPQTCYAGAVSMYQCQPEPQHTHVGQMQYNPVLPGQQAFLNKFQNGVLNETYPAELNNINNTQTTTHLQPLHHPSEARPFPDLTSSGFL
Peroxisome proliferator-activated receptor gamma (Homo sapiens), sequence (P37231 whole entry, looked up): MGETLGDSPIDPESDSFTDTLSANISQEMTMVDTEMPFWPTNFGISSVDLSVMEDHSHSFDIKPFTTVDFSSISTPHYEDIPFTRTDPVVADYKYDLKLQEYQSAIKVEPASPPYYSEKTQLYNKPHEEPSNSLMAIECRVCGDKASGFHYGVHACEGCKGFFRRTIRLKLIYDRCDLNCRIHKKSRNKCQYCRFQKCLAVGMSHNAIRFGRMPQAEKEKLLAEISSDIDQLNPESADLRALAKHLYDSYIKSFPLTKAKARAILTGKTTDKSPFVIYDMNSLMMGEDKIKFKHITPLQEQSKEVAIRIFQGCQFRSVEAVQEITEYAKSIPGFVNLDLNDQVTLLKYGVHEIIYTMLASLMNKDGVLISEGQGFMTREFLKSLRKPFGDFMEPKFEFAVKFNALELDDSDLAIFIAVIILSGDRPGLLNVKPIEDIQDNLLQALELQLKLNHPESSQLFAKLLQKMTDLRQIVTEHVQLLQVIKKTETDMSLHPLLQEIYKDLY

In the case of `O=[N+]([O-])c1ccc(Nc2ccc(Nc3ccccc3)c(S(=O)(=O)O)c2)c([N+](=O)[O-])c1`, the Potency entry in assay [1], in [2], in assay [3], in [4], in assay [5] and in assay [6] was “inactive” in each case. Further, the Potency result in assay [7], in assay [8], in [9], in assay [10] and in assay [11] was “inactive” each time.

On to `Cc1cc(C)c(N)cc1C`, for which the Potency entry in assay [12], in assay [13], in assay [3], in assay [4], in assay [5] and in assay [14] was “inactive” throughout. Also, the Potency result in assay [6], in assay [7], in assay [15], in [16], in assay [17] and in assay [8] was “inactive” in each case. Further, the Potency result in assay [18], in [9], in assay [10], in assay [19] and in assay [11] was “inactive” throughout.

For `C=CC(=O)OCC1CC2CC1C1CCC(COC(=O)C=C)C21` (stereo not given), the Potency result in assay [12], in [13], in assay [4], in [6], in assay [8] and in assay [10] was “inactive” throughout.

On to `C[C@@H]1CN(CCCn2c3ccccc3c3ccccc32)C[C@H](C)N1`, for which the Potency was 26.6 µM (active) in assay [1]; 23.7 µM (active) in assay [3]; 26.6 µM (active) in [4]; 10.6 µM (active) in assay [6]; 9.44 µM (active) in assay [15]; 29.8 µM (active) in [16]. Further, the Potency in assay [8] is 15 µM (active); in assay [9], 29.8 µM (active); in [11], 26.6 µM (active). The Potency result in [5] is “inactive”.

Regarding `C/C=C(/C(=C/C)c1ccc(O)cc1)c1ccc(O)cc1`, the Potency result in [1], in assay [13], in [4], in assay [7], in assay [18] and in assay [10] was “inactive” in each case. Further, in [11], the Potency result was “inactive”. Besides, the Potency was 29.8 µM (active) in [2] and 15 µM (active) in assay [20].

Consider `c1ccc2c(c1)CCc1ccccc1N2`, for which the Potency entry in [12], in assay [13], in [2], in assay [3], in assay [20] and in [4] was “inactive” each time. Besides, the Potency result in assay [5], in assay [14], in assay [6], in [7], in assay [15] and in [16] was “inactive” each time. For the same molecule, the Potency entry in [8], in assay [9], in [10] and in assay [11] was “inactive” in each case.

Take `N#[N+]c1ccc2c(S(=O)(=O)[O-])cccc2c1O`: the Potency result in assay [1], in [13], in assay [3], in assay [20], in assay [4] and in [5] was “inactive” each time. Besides, the Potency result in [14], in assay [6], in [15], in assay [8], in assay [9] and in assay [10] was “inactive” each time. In addition, the Potency result in assay [19] and in [11] was “inactive” each time.

Turning to `Cc1[nH]cnc1CN1CCc2c(c3ccccc3n2C)C1=O`, the Potency result in assay [12], in assay [13], in [3], in [20], in [4] and in assay [5] was “inactive” in each case. For the same molecule, the Potency entry in assay [6], in assay [15], in assay [8], in [9], in assay [10] and in assay [19] was “inactive” throughout. Also, the Potency entry in [11] was “inactive”.

`COc1cc(C(=O)NC2CCN(C)CC2)ccc1Nc1ncc2c(n1)N(C1CCCC1)CC(F)(F)C(=O)N2C`: the Potency result in assay [1], in [13], in assay [14], in assay [7] and in assay [10] was “inactive” each time. Besides, the Potency in [3] was 50.4 µM (active); in [4], 28.1 µM (active); in assay [6] it was 11.3 µM (active); in assay [15], 7.11 µM (active); in assay [16], 14.2 µM (active); in [17], 22.5 µM (active). The values for the Potency in [8], in assay [19] and in [11] were 17.9 µM (active), 6.34 µM (active) and 15.9 µM (active), respectively.

The record behind these values is PubChem BioAssay (Tox21).
